Test results as given in the supplement of paper PMC6555819.

These sequences were tested on VDR:RXRa (NR concentration 270 nM, RXRa partner concentration 90 nM) (assay: PBM binding z-score (relative to random genomic background probes); higher = stronger binding; sequences stand for … in GC…GCGATTGACAGCGTAGAATGAAGG).
Method: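 Protein-binding microarray (Agilent 4x180K custom design, double-stranded 60-nt probes: 5' GC cap, 34-nt variable region, 24-nt constant primer region; full probe sequence given). Purified or IVT nuclear receptor:RXRα heterodimers (3:1 NR:RXRα, mostly 270:90 nM) or homodimers were incubated for 1 h in PBS with 2% milk and no ligand, then detected with Alexa488 antibodies. Fluorescence from o1-orientation probes (~5 replicates averaged) was converted to z-scores against 500 random hg19 background probes. Variable regions are seed direct-repeat (DR0–DR5) sites, all their single-nucleotide variants and half-site ablations.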

| Sequence | PBM binding z-score |
| --- | --- |
| CTAGCAAGGTGAACAAGGTCGTTGATTACTATTC | 6.05 |
| ATCGAAACGTCGAGGTGAGTATAGAGAAAGGGAA | -0.325 |
| TCTCGGTGGACACGAAGGTCAGAGCTTTCCAGAG | 1.02 |
| AGAACGAGGGCACGCTGAGTTGATAGCAGAGTAG | 2.2 |
| AGAATGAGTTTACCAAAGATCAGGGAAACGCTTG | 1.05 |
| CCGACTGGGGCAAGGTTGCCATAACGCACAGCCA | -0.351 |
| CGAACTAGGTCAGAACAGGAGAGTGAAGGATGAT | 0.035 |
| ATCTCTAGGTAAGACTCAGTTCCGTGAAGAACGC | 0.121 |
| CGTCAAAGTTCAAGGTAACGTACCAGAAAGCAGC | 3.87 |
| CGAACTCGGTCAGAACAGGACAGTGAAGGATGAT | -0.191 |
| CCTAGTTGGTCAGGAGGTCACACCCCGGATATGA | 3.82 |
| CAAACTAGGTCATCCAGGACAGTGAATACATTGA | 4.58 |
| TTAGCAAGGTGAAAGGTCGTTGATGCACGCCTTG | 2.93 |
| ATATGTAGGTTAAGGGTCATCCAGGTTGGTTCGC | 5.91 |
| CCTTACGGCTCACGAGGTTATAGCACGACGAGCG | 0.412 |
| CCAGACAGGTGAAAGGTAGCTCAGTCTGGTACGC | -0.089 |
| TCTTGTAGAGCAAAGGTTAAGAAAGCCGAAGCCT | 0.679 |
| ATCGAAAGGTCGTGAGGAGAGTATACAGAAAGGC | 3.11 |
| ATCGAAAGGTCGAGGAGAGTATAGAGAAAGGGAA | 2.64 |
| CCTTACGGGTCACCCCAGGTTATAGCATCGGAGT | 4.91 |

| Sequence | PBM binding z-score |
| --- | --- |
| TCTAGCAGGCCAGAGGGTCACCCAAGAGGTACGG | 1.71 |
| CAAACTAGGTCACGGAAGGTCAAAGTCGAATGAC | 6.69 |
| CGTCCTAGGTCAATGCTAGGTCAGTGAAAGCATT | 3.02 |
| ACAGACAGGTGAGTGAAGGAAACTCAGCTGGACG | -0.816 |
| ACAGACAGGTGAGTGAAGGTAACTCACCTGGACG | -0.173 |
| ATCTCTAGGTAACAAGTTCAGTGGAAGAGAGGAC | 2 |
| CAAACTAGGTCACAGACGTCAAAGTCCGTGCGTA | 3.26 |
| TCATATAGGTAAAGGTGAAAGCCGAACGATATGA | 0.743 |
| CTCGAAAGGTCGGTTGGGGTGAGTATACGGATAA | 3.24 |
| CCTACTGGGCCATTCAGAGGTAATTGATCATATG | -0.36 |
| TAGCATAGGTCATTGGGCCAGTATAGTACGCATC | 3.27 |
| GCGGCTGGGGCATCAGCAGGTTACCATAACTTAA | -0.259 |
| GCGACTGGGGCAACGCAGGTTACCATAAGGTTGG | -0.0248 |
| CCTTACGGGTCACTCCAGGTGATAGCATCGGAGT | 3.34 |
| CGAGCGAGGGCATGAGTTGATAGCAAATGCCGAT | 1.3 |
| ATATGTAGCTTAGCTGGGGTCATTCAGACTAGGC | 4.78 |
| CCGACTGGGGCAGAAAGGTTACCATCCCATCCGG | 0.789 |
| ACTATTCGTTGACTTAGGGCAACCGATACGACGC | 0.325 |
| ATCGAAAGGTTGTGAGGTGAGTATACAGAAAGGC | 0.652 |
| TTACCAAGGTGAGTTGAGGTCGTTGATCCAACTC | 4.05 |
